The source of these data is PubChem BioAssay (NCATS).

Records with an inconclusive call do not appear. A call without a number means that no potency is given here. Activity calls are given as the source filed them. The call rests on the fitted dose curve; in most records, active means well fitted curve in the direction sought with a large enough effect; inconclusive means small, poorly fitted or top-dose-only effect, or another doubt; inactive means no such curve, though single readings can be large; an effect the other way counts as inactive or inconclusive.

For test [1], the target named is Aldehyde dehydrogenase, mitochondrial (Homo sapiens) (UniProt P05091). As to the kind of experiment: qHTS for Inhibitors of the Aldehyde Dehydrogenase Family (ALDH2) Primary screen (AID 2061308). Further: nearly all actives have a fitted effect of over 55% in size.
In test [2] the target is Retinaldehyde dehydrogenase 3 (Homo sapiens) (UniProt P47895). As to the kind of experiment: qHTS for Inhibitors of the Aldehyde Dehydrogenase Family (ALDH1A3) Primary screen (AID 2061315).

For `NC(=O)C1CCN(c2nc(-c3cccc(N)c3)cs2)CC1`, the Potency result in test [1] and in test [2] was “inactive” each time.

For `CCOC(=O)c1cccc(NS(=O)(=O)c2ccc(NC(=O)Cc3ccc(Cl)c(Cl)c3)cc2)c1`, the Potency entry in test [1] and in test [2] was “inactive” each time.

For `COc1ccc(-c2ccc3nnc(-c4ccccc4OC)n3n2)cc1OC`, the Potency entry in test [1] and in test [2] was “inactive” in each case.

With `N#CN1CCC(NS(=O)(=O)c2cccc(C(F)(F)F)c2)CC1`, the Potency entry in test [1] and in test [2] was “inactive” in each case.

On to `COc1cccc(C2c3c(ncn(-c4ccccc4Cl)c3=N)Oc3ccc4ccccc4c32)c1` (stereo unspecified), for which the Potency entry in test [1] and in test [2] was “inactive” throughout.

Consider `O=C(/C=C/c1ccc(Cl)cc1)Nc1cccc([S+](=O)([O-])Nc2ccccc2F)c1`, for which the Potency entry in test [1] and in test [2] was “inactive” each time.

On to `Cc1cnc(-c2ccccc2CO)nc1NCc1ccc(-c2cccnc2)cc1`, for which the Potency result in test [1] and in test [2] was “inactive” in each case.

For `N#CN1CCC(NS(=O)(=O)c2ccc(F)cc2)C1` (stereo unspecified), the Potency entry in test [1] and in test [2] was “inactive” each time.

Take `COc1ccc(C2c3c(n(Cc4ccccc4)cnc3=N)Oc3ccc4ccccc4c32)cc1OC` (stereo unspecified): the Potency result in test [1] and in test [2] was “inactive” in each case.

On to `COc1ccc(Oc2c(Cl)cnn(-c3cc(C)cc(C)c3)c2=O)cc1`, for which the Potency result in test [1] and in test [2] was “inactive” in each case.

As for `CCCn1c(-c2ccc(F)cc2)nc2c(NCCCN3CCCCC3C)nc(C)nc21` (stereo unspecified), the Potency entry in test [1] and in test [2] was “inactive” in each case.

As for `CC1=C(C(=O)Nc2ccccc2)C(c2ccccc2Br)N=C(Nc2nc3ccccc3o2)N1` (stereo unspecified), the Potency entry in test [1] and in test [2] was “inactive” in each case.

In the case of `CCCCNc1nc(C)nc2c1nc(-c1ccccc1)n2CC1CCN(C)CC1`, the Potency entry in test [1] and in test [2] was “inactive” each time.

For `Cc1ccc(OCCCn2c(CCNC(=O)C3CCCCC3)nc3ccccc32)cc1`, the Potency entry in test [1] and in test [2] was “inactive” in each case.

On to `C=C(C)C(=O)OC1C(OC(C)=O)/C(C=O)=C\CC/C(CO)=C/C2OC(=O)C(=C)C21` (stereo unspecified), for which the Potency result in test [1] and in test [2] was “inactive” each time.

Regarding `CCc1ccc(NC(=O)c2[nH]c(C)c(C(C)=O)c2C)cc1S(=O)(=O)Nc1ccc(C#N)cc1`, the Potency entry in test [1] and in test [2] was “inactive” throughout.

With `FC(F)(F)c1cccc(N2CCN(C(=S)Nc3ccncc3)CC2)c1`, the Potency result in test [1] and in test [2] was “inactive” throughout.

In the case of `CCCn1c(-c2ccc(F)cc2)nc2c(NCCCN(CC)CC)nc(C)nc21`, the Potency entry in test [1] and in test [2] was “inactive” in each case.

As for `Cc1cc(-c2nnc3n2CCCCC3)c(C)n1-c1cccc(Cl)c1`, the Potency entry in test [1] and in test [2] was “inactive” throughout.

As for `Cc1cc(C)n2ncc(C(=O)Nc3ccc(Cl)c(Cl)c3)c2n1`, the Potency result in test [1] and in test [2] was “inactive” each time.

As to `Cc1ccc(S(=O)(=O)Nc2ccccc2C(=O)Nc2ncc(-c3ccccc3)s2)cc1`, the Potency entry in test [1] and in test [2] was “inactive” throughout.

Regarding `CNCC(=O)Nc1ccc(Cl)cc1C(=O)c1ccc[nH]1`, the Potency result in test [1] and in test [2] was “inactive” in each case.

With `COc1cc(O)c(C(CC(=O)N2CCOCC2)c2ccc(C)cc2)c(OC)c1` (stereo unspecified), the Potency entry in test [1] and in test [2] was “inactive” in each case.

`Cc1cc2c(s1)c1cnn(Cc3cccc(Br)c3)c(=O)c1n2C`: the Potency entry in test [1] and in test [2] was “inactive” each time.

`COc1cccc(C2c3c(ncn(-c4ccc(F)cc4)c3=N)Oc3ccc4ccccc4c32)c1` (stereo unspecified): the Potency entry in test [1] and in test [2] was “inactive” throughout.

For `CCOc1ccc(NC(=O)c2ccc(-c3nc4ccccc4[nH]3)cc2)cc1Cl`, the Potency result in test [1] and in test [2] was “inactive” each time.

On to `COc1ccc(C(=O)NCC(=O)OC(C(=O)Nc2cc(C(F)(F)F)ccc2Cl)c2ccccc2)cc1OC` (stereo unspecified), for which the Potency entry in test [1] and in test [2] was “inactive” throughout.

Take `O=C(OCC#CCSc1nnc(-c2cccs2)o1)c1ccc(F)cc1`: the Potency entry in test [1] and in test [2] was “inactive” each time.

For the compound `COc1ccc(OC)c(C(=O)Nc2nc(-c3ccccc3)cs2)c1`, the Potency entry in test [1] and in test [2] was “inactive” throughout.

For the compound `COc1ccc(Nc2nc(-c3ccncc3)nc3ccccc23)cc1F`, the Potency result in test [1] and in test [2] was “inactive” throughout.

With `COc1ccccc1/C=C/C(=O)NCCc1nc2ccccc2n1CCOc1ccc(C)cc1`, the Potency entry in test [1] and in test [2] was “inactive” in each case.

As to `CC(=O)c1ccc(N2CCN(S(=O)(=O)c3ccc(N4CCCC4=O)cc3)CC2)cc1`, the Potency result in test [1] and in test [2] was “inactive” each time.

For `COc1ccc(C2c3c(ncn(CCCc4ccccc4)c3=N)Oc3ccc4ccccc4c32)cc1OC` (stereo unspecified), the Potency entry in test [1] and in test [2] was “inactive” each time.

On to `c1cncc(CNc2ccnc(-c3ccc4c(c3)OCO4)n2)c1`, for which the Potency entry in test [1] and in test [2] was “inactive” each time.

On to `COc1cccc(CNc2ncnc3ccc(-c4c(C)noc4C)cc23)c1`, for which the Potency result in test [1] and in test [2] was “inactive” throughout.

As to `CN(C)CCCN1CCCN(C(=O)c2cccc(-c3cc(O)c4ncccc4c3)c2)C1`, the Potency result in test [1] and in test [2] was “inactive” in each case.

As for `O=C(Cn1nc(-c2ccc3c(c2)OCO3)ccc1=O)NCCc1ccccc1`, the Potency result in test [1] and in test [2] was “inactive” each time.

In the case of `O=C(c1ccccc1O)N(Cc1ccccc1)Cc1ccccc1`, the Potency entry in test [1] and in test [2] was “inactive” throughout.

Take `Cc1nc(NCc2ccc(-c3ccnc(C(F)(F)F)c3)cc2)c2ccccc2n1`: the Potency entry in test [1] and in test [2] was “inactive” in each case.

On to `Cc1ccc(S(=O)(=O)Nc2cnccc2C(=O)Nc2ccccc2)cc1`, for which the Potency result in test [1] and in test [2] was “inactive” throughout.

In the case of `O=C(OCC#CCSc1nnc(-c2cccc3ccccc23)o1)c1ccc2ccccc2c1`, the Potency entry in test [1] and in test [2] was “inactive” throughout.

As to `O=c1[nH]c(CCl)nc2sc3c(c12)CCCC3`, the Potency result in test [1] and in test [2] was “inactive” throughout.

As for `COc1ccc(-c2nnc3n2N=C(c2ccccc2OC)CS3)cc1OC`, the Potency result in test [1] and in test [2] was “inactive” each time.
